# Laboratory results from the supplement of paper PMC5641865, “A screen for kinase inhibitors identifies antimicrobial imidazopyridine aminofurazans as specific inhibitors of the Listeria monocytogenes PASTA kinase PrkA” (The Journal of Biological Chemistry, 2017).
# ± gives the standard deviation of the averaged measurements.
# Test system: Listeria monocytogenes 10403S
# Assay: growth inhibition relative to ceftriaxone-alone control; higher = stronger potentiation of ceftriaxone growth inhibition
# Details: 10 µM; ceftriaxone 1 ug/ml; 12 h
# 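Also: End-point A600 read in BHI broth at 37 °C with 2% DMSO, inhibition computed as (1 − OD with compound plus ceftriaxone ÷ OD with ceftriaxone only) × 100.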
row,SMILES,growth inhibition [%]
1,CCn1c(-c2nonc2N)nc2c(C#CC(C)(C)O)nc(CN3CCCC3)cc21,4.95 ± 5.7
2,O=C(Nc1n[nH]c2nnc(-c3cccnc3)cc12)C1CC1,-0.393 ± 1.3
3,Cc1nc(NC(=O)N2CCC[C@H]2C(N)=O)sc1-c1ccnc(C(C)(C)C(F)(F)F)c1,24.9 ± 21
4,COc1ccc2c3n(c(=NC(=O)c4cccnc4)nc2c1OC)CCN3,-0.968 ± 4.8
5,Cc1c(CN2CCN(C(=O)[C@H](C)O)CC2)sc2c(N3CCOCC3)nc(-c3cnc(N)nc3)nc12,22.8 ± 8.1
6,[O-][S+]1CCN(Cc2ccc(-c3ccc4ncnc(Nc5ccc(OCc6ccccc6)c(Cl)c5)c4c3)o2)CC1,2.22 ± 6.4
7,OCCn1cc(-c2cnc3nnn(Cc4ccc5ncccc5c4)c3n2)cn1,22.9 ± 24
8,c1cc(-c2cnn3nc(N4CCOCC4)ccc23)nc(NC2CC2)n1,-1.92 ± 0.84
9,COc1cc2ncn(-c3cc(OCc4ccccc4C(F)(F)F)c(C(N)=O)s3)c2cc1OC,-2.24 ± 0.56
10,Nc1nccc(-c2c(-c3ccc(F)cc3)nn3cc(C(F)(F)F)ccc23)n1,-7.97 ± 19
11,NCc1ccc(-c2nc(-c3ccc(Cl)c(O)c3)c(-c3ccncc3)[nH]2)cc1,-9.88 ± 15
12,CNC(=O)c1cc(COc2nnc(Nc3ccc(Cl)cc3)c3ccoc23)ccn1 [Telatinib (BAY 57-9352)],22.8 ± 32
13,CCc1nn2ncccc2c1-c1ccnc(NC2CC2)n1,-4.93 ± 3
14,CN(c1ncccc1CNc1nc(Nc2ccc3c(c2)CC(=O)N3)ncc1C(F)(F)F)S(C)(=O)=O,41.8 ± 28
15,"Cc1cc(Nc2cc(N3CCN(C)CC3)nc(Sc3ccc(NC(=O)C4CC4)cc3)n2)n[nH]1 [VX-680 (MK-0457, Tozasertib)]",52.7 ± 17
